SMILES strings stand for the structures. Out of some 69,000 compounds screened, about 420 (0.61%) showed an effect of 50% or more. What follows is part of a selection rich in strong results, with near analogues and random picks from the rest.

This assay deals with T1, Histidine--tRNA ligase (Leishmania infantum) (UniProt A4I591).
T1 sequence (whole entry): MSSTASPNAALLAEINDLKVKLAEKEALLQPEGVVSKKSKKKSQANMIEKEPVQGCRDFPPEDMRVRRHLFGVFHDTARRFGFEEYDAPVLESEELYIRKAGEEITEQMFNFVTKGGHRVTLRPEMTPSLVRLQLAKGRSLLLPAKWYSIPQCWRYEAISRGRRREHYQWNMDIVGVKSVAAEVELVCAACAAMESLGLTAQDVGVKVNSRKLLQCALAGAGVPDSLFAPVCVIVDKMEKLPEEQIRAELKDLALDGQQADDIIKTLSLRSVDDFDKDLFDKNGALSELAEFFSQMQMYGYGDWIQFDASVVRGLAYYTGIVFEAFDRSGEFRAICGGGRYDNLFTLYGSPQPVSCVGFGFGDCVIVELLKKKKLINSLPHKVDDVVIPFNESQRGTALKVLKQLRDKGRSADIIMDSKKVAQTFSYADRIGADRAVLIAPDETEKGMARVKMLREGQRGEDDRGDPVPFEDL
The assay is described as follows: Leishmania infantum Histidine tRNA synthetase (LdHisRS). The conditions noted are these: 30 µM. It counts as functional. The arrangement: scale not given: in the data most compounds retested in dose-response had high values.
Regarding `CC(C)NC(=O)[C@@]12CCO[C@@H]1CCN(Cc1ccco1)C2`, the Percent Effect amounted to 15.1%.

Take `c1ccc(COC[C@H]2CC[C@H]3[C@H](CCN3Cc3ccccn3)O2)nc1`: the Percent Effect turned out to be 10%.

For `Cn1ncc2c1NC(=O)CC2c1c(Cl)cccc1Cl` (stereo unspecified), the Percent Effect turned out to be 25%.

On to `COc1cccc(C(=O)N2C[C@@H](c3ccccc3)[C@@H]3NCCCC[C@@H]32)c1`, for which the Percent Effect was 10.3%.

Turning to `CCc1ncc2c(n1)CN(Cc1nnc(Cc3ccccc3)o1)CC2`, the Percent Effect was found to be 31.2%.

Regarding `CN(C)C[C@@H]1C[C@@H]2CN(C(=O)c3ccoc3)CC[C@@H]2N1CC1CC1`, the Percent Effect was determined as 7.32%.

As for `Cc1nc(O)cc(CCNC(=O)CC[C@@H]2CCCN3CCCC[C@H]23)n1`, the Percent Effect stood at 5.38%.

Turning to `NC(=O)C1=NN2C(=NS(=O)(=O)c3ccccc32)N1`, the Percent Effect was determined as 14.8%.

For `O=C1CC(c2ccccc2C(F)(F)F)c2sc(N3CCOCC3)nc2N1` (stereo unspecified), the Percent Effect came out at 5%.

`Cc1cc2nc(SCC(=O)N3CCCC3)n(-c3ccccc3)c(=O)c2[nH]1`: the Percent Effect is 51.4%.

For `CN1CCN(c2ccccc2NC(=O)NCCc2ccc(O)cc2)CC1`, the Percent Effect was 21.5%.

Turning to `CC(C)n1nc2c(cc1=O)CN(CC1CCCCO1)CC2` (stereo unspecified), the Percent Effect amounted to 35.6%.

For `Cc1cc(CNc2ccc(C(F)(F)F)cc2)no1`, the Percent Effect was found to be 17%.

As to `CC(C)(C)n1ncc2c1NC(=O)CC2c1ccc(C(=O)O)cc1` (stereo unspecified), the Percent Effect came out at 26%.

With `CCOCC(=O)Nc1cc(C)cnc1OC`, the Percent Effect came to 9.52%.

For the compound `Cc1cccnc1[C@H](C)Nc1nc(-c2cccnc2)nc2c1CNC2`, the Percent Effect was 54.3%.

For `CN(C)C[C@H]1C[C@@H]2CN(C(=O)c3ccco3)C[C@@H]2O1`, the Percent Effect turned out to be 10.3%.

Consider `CNc1nc2c(s1)C(c1cccc(Cl)c1Cl)CC(=O)N2` (stereo unspecified), for which the Percent Effect turned out to be 42.5%.

Take `COCC(=O)N1CC[C@H]2O[C@@H](C)C[C@H]2C1`: the Percent Effect was 12%.

As to `COc1cc(F)c(NCc2nc3ccccc3n2C)cc1OC`, the Percent Effect was determined as 78.3%.

For `CNC(=O)N1C[C@H]2C[C@H](C(=O)Nc3ccccc3)[C@@H](C1)O2`, the Percent Effect stood at 19.6%.

With `Cc1nccc([C@@H]2C[C@@H]3CCN(S(C)(=O)=O)C[C@H]3O2)n1`, the Percent Effect is 22.6%.

With `Cc1nnc(NCC(c2ccco2)N2CCCC2)c(C#N)c1C` (stereo unspecified), the Percent Effect was determined as 60.3%.

Consider `CNC(=O)[C@@]12CCO[C@@H]1CCN(S(=O)(=O)c1ccccc1C)C2`, for which the Percent Effect turned out to be 5%.

As to `COc1ccc(-n2c(CO)nc3ccccc32)cc1CO`, the Percent Effect came to 34.3%.

Turning to `COCCN1CCO[C@@H]2CN(Cc3sccc3C)C[C@@H]2C1`, the Percent Effect stood at 0.84%.

`O=C1CC(c2ccc(C(=O)O)cc2)c2ncn(-c3ccccc3Cl)c2N1` (stereo unspecified): the Percent Effect was determined as 45%.

Turning to `COCCN1C(=O)[C@H]2CC[C@@H]1CN(S(=O)(=O)c1cccc(Cl)c1)C2`, the Percent Effect is 0%.

As to `O=C(c1ccccc1)N1C[C@@H]2CCCO[C@@H]2[C@H](N2CCCC2)C1`, the Percent Effect was 22.8%.

On to `Cn1cc(C(=O)N2CCCC2c2ccc3c(c2)OCO3)ccc1=O` (stereo unspecified), for which the Percent Effect was 12.1%.

In the case of `O[C@@H]1C[C@@](CNCc2ccccn2)(COc2cccnc2)C[C@@H]1O`, the Percent Effect worked out at 12.2%.

As for `Cc1cc(=O)n(C)cc1NC(=O)Cc1cccc(Cl)c1`, the Percent Effect was found to be 107%.

`Cc1nc(CN(C)CC2CCCN2c2cccnn2)nc2ccccc12` (stereo unspecified): the Percent Effect came out at 74.4%.

In the case of `CN1CCCCC12CCN(c1nncs1)CC2`, the Percent Effect stood at 6.2%.

Consider `Cn1cc(NC(=O)c2cccc(C(F)(F)F)c2)c(=O)n(C)c1=O`, for which the Percent Effect is 22.9%.

`Cn1nc2c(cc1=O)CN(CC(=O)Nc1nncs1)CC2`: the Percent Effect is 6.06%.

On to `Cc1cc(C(=O)N2C[C@@H]3COC[C@]3(COCc3cccnc3)C2)no1`, for which the Percent Effect was 12.6%.

Regarding `CN(C)C(=O)N1C[C@H](Oc2ccccn2)[C@H]2OCCC[C@H]21`, the Percent Effect turned out to be 8.74%.

Turning to `Cc1cc(N2CCOCC2)ccc1NC(C)c1nc(C(C)(C)C)no1` (stereo unspecified), the Percent Effect was 28.3%.

Turning to `COCc1cccc(NCc2cccnc2)c1`, the Percent Effect was 6.67%.

Regarding `Cn1ccc2c(-c3cc(N4CCCCC4)ncn3)ccnc21`, the Percent Effect was 54.8%.

As for `Cn1cccc(NC(=O)COc2ccc(Cl)cc2)c1=O`, the Percent Effect amounted to 34.5%.

On to `Cc1nc(CN(C)C2CCN(Cc3ccc4ccccc4n3)C2)no1` (stereo unspecified), for which the Percent Effect stood at 53.1%.

In the case of `CCCc1ccc(S(=O)(=O)Nc2ccc(=O)n(C)c2)cc1`, the Percent Effect was 29.1%.

Turning to `NC(=O)c1ccc(N2CCCCC2)c(NC(=O)c2ccc(F)cc2Cl)c1`, the Percent Effect was 65.6%.

In the case of `COCC(=O)N1C[C@@H](OCc2cccnc2)[C@H]2OCCC[C@@H]21`, the Percent Effect turned out to be 14.6%.

`CN1[C@@H](C(=O)NCC2CC2)C[C@H]2CN(Cc3cccc(C#N)c3)C[C@H]21`: the Percent Effect was 17.4%.

As for `O=C1CC(c2ccc(C(=O)O)cc2)c2ncn(-c3cccnc3)c2N1` (stereo unspecified), the Percent Effect turned out to be 30%.

`COc1cc(CO)c(OC)c2c1OCO2`: the Percent Effect is 18.3%.

Turning to `Cc1oncc1C(=O)N1CC[C@H]2C[C@H](c3ccncn3)O[C@@H]2C1`, the Percent Effect worked out at 7.27%.

On to `CNc1cc(-c2ccccc2CN)c2cc[nH]c2n1`, for which the Percent Effect was 80.7%.

Take `CN1[C@H](CN2CCCC2)C[C@@H]2CN(Cc3ccoc3)CC[C@@H]21`: the Percent Effect was 6.84%.

In the case of `Cc1cc(C(=O)N2C[C@H]3CC[C@@H]2CN(Cc2ccccn2)C3)nc(N)n1`, the Percent Effect was -4.84%.

Take `CCC(C)CNc1ccc2oc(COC)nc2c1` (stereo unspecified): the Percent Effect stood at 94.2%.

In the case of `Cn1cc(Br)cc(NC(=O)CC2CCC2)c1=O`, the Percent Effect stood at 103%.

On to `COc1cccc(OCC(=O)N(C)c2cccnc2N(C)C)c1`, for which the Percent Effect came to 10.2%.

(Values after ChEMBL document CHEMBL3988442, “University of Dundee, Small-Polar-MMV Screening Library” (2021).)
